Inconclusive results are not listed. Active and inactive are the calls of the source. How the source made its calls: active means hit-call score of the fitted dose curve at least 0.9, where 1 is the maximum; inconclusive means response in the unintended direction; inactive means score below 0.9.
Experiments:
[1] = molecular target: human Adenosine A2a Receptor (AdoRA2a), ADORA2A (gene 135) (UniProt P29274); assay: NVS_GPCR_hAdoRA2a: NovaScreen (NVS) G Protein-Coupled Receptor Assay for human Adenosine A2a Receptor (AdoRA2a) (AID 2283256)
human Adenosine A2a Receptor (AdoRA2a), ADORA2A (gene 135), sequence (P29274 whole entry, looked up): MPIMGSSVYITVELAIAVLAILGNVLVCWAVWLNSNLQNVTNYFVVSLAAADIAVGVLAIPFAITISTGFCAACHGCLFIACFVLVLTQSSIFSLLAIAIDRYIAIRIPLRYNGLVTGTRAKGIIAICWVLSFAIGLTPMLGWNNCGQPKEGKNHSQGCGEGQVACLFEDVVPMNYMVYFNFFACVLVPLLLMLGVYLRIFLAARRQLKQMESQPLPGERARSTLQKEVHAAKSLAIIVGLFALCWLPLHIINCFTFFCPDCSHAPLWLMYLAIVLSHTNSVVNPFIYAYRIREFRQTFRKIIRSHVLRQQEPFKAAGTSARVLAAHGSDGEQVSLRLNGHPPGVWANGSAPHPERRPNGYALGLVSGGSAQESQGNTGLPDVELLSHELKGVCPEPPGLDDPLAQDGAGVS
Procedure, shortened: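 HEK293-derived receptor preparation, radioligand displacement, 1.5 h, filtration + scintillation read. Loss of bound signal scored vs DMSO. Single-point 25 uM in duplicate first, then concentration-response for actives.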

[2] = molecular target: Adenosine receptor A1 (Bos taurus) (UniProt P28190); assay: NVS_GPCR_bAdoR_NonSelective: NovaScreen (NVS) G Protein-Coupled Receptor Assay for bovine Adenosine Receptor (AdoR), Non-selective Binding (AID 2283244)
Adenosine receptor A1 (Bos taurus), sequence (P28190 whole entry, looked up): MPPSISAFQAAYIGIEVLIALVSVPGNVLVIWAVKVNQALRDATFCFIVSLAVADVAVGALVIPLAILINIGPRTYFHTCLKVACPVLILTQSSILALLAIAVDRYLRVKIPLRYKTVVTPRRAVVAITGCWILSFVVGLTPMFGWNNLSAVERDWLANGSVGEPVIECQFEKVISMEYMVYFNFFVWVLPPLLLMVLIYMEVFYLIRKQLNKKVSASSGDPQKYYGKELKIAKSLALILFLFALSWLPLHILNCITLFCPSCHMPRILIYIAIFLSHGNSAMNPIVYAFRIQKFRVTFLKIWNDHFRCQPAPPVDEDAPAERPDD
Procedure, shortened: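 Cell-free binding with membranes from bovine striatum: radioligand displaced by test chemical, read after 1 h by filtration and scintillation. Single-point 25 uM duplicate primary, 50 uM top concentration in follow-up curves, DMSO baseline.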

[3] = NVS_GPCR_bNPY_NonSelective: NovaScreen (NVS) G Protein-Coupled Receptor Assay for bovine Neuropeptide Y (NPY) Receptor, Non-selective Binding (AID 2283245)
Procedure, shortened: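 Displacement of radioligand from bovine hippocampal membrane receptors, read by filtration and scintillation counting after 1 hour. Concentration-response to a top of 50 uM followed a 25 uM duplicate primary screen. Loss of signal versus DMSO.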

[4] = system: guinea pig Leukotriene B4 Receptor (LTB4), gene 100379538; assay: NVS_GPCR_gLTB4: NovaScreen (NVS) G Protein-Coupled Receptor Assay for guinea pig Leukotriene B4 Receptor (LTB4) (AID 2283247)
Procedure, shortened: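 Membranes from guinea pig spleen incubated 2 h with radioligand and compound; bound counts measured by filtration and scintillation. Screened first at 25 uM in duplicate, then actives titrated to a 50 uM top concentration relative to DMSO.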

[5] = molecular target: guinea pig Leukotriene D4 Receptor (LTD4), CYSLTR1 (gene 100135514) (UniProt Q2NNR5); assay: NVS_GPCR_gLTD4: NovaScreen (NVS) G Protein-Coupled Receptor Assay for guinea pig Leukotriene D4 Receptor (LTD4) (AID 2283248)
guinea pig Leukotriene D4 Receptor (LTD4), CYSLTR1 (gene 100135514), sequence (Q2NNR5 whole entry, looked up): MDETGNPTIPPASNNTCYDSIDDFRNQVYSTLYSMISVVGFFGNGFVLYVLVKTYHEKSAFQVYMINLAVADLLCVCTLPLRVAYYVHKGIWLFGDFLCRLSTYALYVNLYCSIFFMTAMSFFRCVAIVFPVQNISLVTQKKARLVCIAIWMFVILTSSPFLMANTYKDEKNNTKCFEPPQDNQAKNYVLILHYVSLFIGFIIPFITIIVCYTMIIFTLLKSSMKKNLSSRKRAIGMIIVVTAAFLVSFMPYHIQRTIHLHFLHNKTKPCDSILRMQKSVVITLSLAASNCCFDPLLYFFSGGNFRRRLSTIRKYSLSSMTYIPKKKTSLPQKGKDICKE
Procedure, shortened: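 Guinea pig lung membrane preparation; bound radioligand measured by filter scintillation after 1 h, loss of signal versus DMSO marking displacement. Compounds tested at 25 uM in duplicate, hits retested to max 50 uM.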

[6] = molecular target: human Serotonin, 5-Hydroxytryptamine Receptor 2A (5HT2A), HTR2A (gene 3356) (UniProt P28223); assay: NVS_GPCR_h5HT2A: NovaScreen (NVS) G Protein-Coupled Receptor Assay for human Serotonin, 5-Hydroxytryptamine Receptor 2A (5HT2A) (AID 2283249)
Procedure, shortened: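 Radioligand displacement on human cortex tissue extract, counted by filtration and scintillation 1.5 h post-dosing. Initial single-concentration screen at 25 uM in duplicate, concentration series in follow-up; DMSO as baseline.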

[7] = system: guinea pig Muscarinic, Peripheral (Mperiperal) Receptor, Non-selective Binding, gene 100379235; assay: NVS_GPCR_gMPeripheral_NonSelective: NovaScreen (NVS) G Protein-Coupled Receptor Assay for guinea pig Muscarinic, Peripheral (Mperiperal) Receptor, Non-selective Binding (AID 2283250)
Procedure, shortened: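 Screened in duplicate at 25 uM, hits retested in concentration series to 50 uM max, using bladder membrane radioligand displacement from guinea pig. Filtration and scintillation counting 1 h post-dose, fitted relative to DMSO.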

[8] = molecular target: human Serotonin, 5-Hydroxytryptamine Receptor 5A (5HT5A), HTR5A (gene 3361) (UniProt P47898); assay: NVS_GPCR_h5HT5A: NovaScreen (NVS) G Protein-Coupled Receptor Assay for human Serotonin, 5-Hydroxytryptamine Receptor 5A (5HT5A) (AID 2283251)
human Serotonin, 5-Hydroxytryptamine Receptor 5A (5HT5A), HTR5A (gene 3361), sequence (P47898 whole entry, looked up): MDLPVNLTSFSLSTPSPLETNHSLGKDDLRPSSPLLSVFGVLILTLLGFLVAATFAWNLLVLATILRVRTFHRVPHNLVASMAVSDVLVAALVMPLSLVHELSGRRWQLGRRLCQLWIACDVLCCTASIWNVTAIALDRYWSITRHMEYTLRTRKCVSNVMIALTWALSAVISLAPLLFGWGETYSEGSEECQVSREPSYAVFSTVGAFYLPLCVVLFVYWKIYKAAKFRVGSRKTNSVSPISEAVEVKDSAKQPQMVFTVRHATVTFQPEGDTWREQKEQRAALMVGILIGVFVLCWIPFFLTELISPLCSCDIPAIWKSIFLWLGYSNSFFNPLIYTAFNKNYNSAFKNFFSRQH
Procedure, shortened: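 Membranes from HEK293 cells, radioligand binding read by filtration and scintillation after 1 h. Single-concentration duplicate testing at 25 uM, then concentration-response for actives; positive-direction fitting relative to DMSO.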

[9] = molecular target: guinea pig Opioid, Kappa 1 Receptor (OpiateK), OPRK1 (gene 100135587) (UniProt P41144); assay: NVS_GPCR_gOpiateK: NovaScreen (NVS) G Protein-Coupled Receptor Assay for guinea pig Opioid, Kappa 1 Receptor (OpiateK) (AID 2283252);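 further: active means reduced radioligand binding relative to DMSO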
guinea pig Opioid, Kappa 1 Receptor (OpiateK), OPRK1 (gene 100135587), sequence (P41144 whole entry, looked up): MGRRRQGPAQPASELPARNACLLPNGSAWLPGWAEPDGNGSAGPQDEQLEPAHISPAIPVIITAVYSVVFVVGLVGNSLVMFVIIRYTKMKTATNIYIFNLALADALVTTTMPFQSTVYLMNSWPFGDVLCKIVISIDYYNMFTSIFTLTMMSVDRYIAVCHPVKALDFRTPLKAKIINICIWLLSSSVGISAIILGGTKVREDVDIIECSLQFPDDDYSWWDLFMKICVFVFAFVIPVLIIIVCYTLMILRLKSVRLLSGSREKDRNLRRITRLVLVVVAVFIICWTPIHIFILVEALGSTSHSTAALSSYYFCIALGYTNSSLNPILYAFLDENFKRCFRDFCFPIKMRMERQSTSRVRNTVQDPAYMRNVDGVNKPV
Procedure, shortened: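 Radioligand binding to kappa opioid receptor in guinea pig cerebellar membranes, read by filtration and scintillation at 2 h. Compounds first tested in duplicate at 25 uM, then actives in concentration series; signal loss fitted against DMSO.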

[10] = molecular target: human Serotonin, 5-Hydroxytryptamine Receptor 6 (5HT6), HTR6 (gene 3362) (UniProt P50406); assay: NVS_GPCR_h5HT6: NovaScreen (NVS) G Protein-Coupled Receptor Assay for human Serotonin, 5-Hydroxytryptamine Receptor 6 (5HT6) (AID 2283253)
human Serotonin, 5-Hydroxytryptamine Receptor 6 (5HT6), HTR6 (gene 3362), sequence (P50406 whole entry, looked up): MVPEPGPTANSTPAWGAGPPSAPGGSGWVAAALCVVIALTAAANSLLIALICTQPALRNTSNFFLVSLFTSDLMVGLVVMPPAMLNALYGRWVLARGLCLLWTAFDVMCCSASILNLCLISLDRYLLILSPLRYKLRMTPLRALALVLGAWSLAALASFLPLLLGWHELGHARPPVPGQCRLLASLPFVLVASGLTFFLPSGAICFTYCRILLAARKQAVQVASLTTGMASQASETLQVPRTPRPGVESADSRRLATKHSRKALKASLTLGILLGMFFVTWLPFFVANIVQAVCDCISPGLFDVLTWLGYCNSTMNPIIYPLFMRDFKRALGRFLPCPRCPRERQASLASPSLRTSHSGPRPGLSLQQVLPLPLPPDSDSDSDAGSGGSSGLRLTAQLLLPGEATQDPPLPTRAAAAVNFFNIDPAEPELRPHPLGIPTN
Procedure, shortened: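 Filter scintillation counting of radioligand displacement from HEK293-expressed 5HT6, 1 hour post-dose, with loss of signal relative to DMSO. Single 25 uM duplicates first, with concentration series for confirmation.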

[11] = molecular target: human Adenosine A1 Receptor (AdoRA1), ADORA1 (gene 134) (UniProt P30542); assay: NVS_GPCR_hAdoRA1: NovaScreen (NVS) G Protein-Coupled Receptor Assay for human Adenosine A1 Receptor (AdoRA1) (AID 2283254)
human Adenosine A1 Receptor (AdoRA1), ADORA1 (gene 134), sequence (P30542 whole entry, looked up): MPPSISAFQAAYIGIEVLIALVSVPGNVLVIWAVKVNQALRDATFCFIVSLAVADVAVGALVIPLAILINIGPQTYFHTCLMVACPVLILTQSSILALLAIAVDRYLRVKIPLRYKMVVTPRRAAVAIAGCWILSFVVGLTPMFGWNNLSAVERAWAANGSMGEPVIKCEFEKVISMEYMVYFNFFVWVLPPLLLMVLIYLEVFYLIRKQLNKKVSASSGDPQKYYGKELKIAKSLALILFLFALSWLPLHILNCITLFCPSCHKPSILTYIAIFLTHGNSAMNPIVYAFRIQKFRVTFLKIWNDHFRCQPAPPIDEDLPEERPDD
Procedure, shortened: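 Hum. cortical membranes + radioligand, cmpd 1 h; filtration, scintillation count. Readout = decrease vs DMSO. Primary 25 uM dup; hits → conc. series.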

[12] = molecular target: human Serotonin, 5-Hydroxytryptamine Receptor 7 (5HT7), HTR7 (gene 3363) (UniProt P34969); assay: NVS_GPCR_h5HT7: NovaScreen (NVS) G Protein-Coupled Receptor Assay for human Serotonin, 5-Hydroxytryptamine Receptor 7 (5HT7) (AID 2283255);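 further: hits reduce specific radioligand binding relative to DMSO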
human Serotonin, 5-Hydroxytryptamine Receptor 7 (5HT7), HTR7 (gene 3363), sequence (P34969 whole entry, looked up): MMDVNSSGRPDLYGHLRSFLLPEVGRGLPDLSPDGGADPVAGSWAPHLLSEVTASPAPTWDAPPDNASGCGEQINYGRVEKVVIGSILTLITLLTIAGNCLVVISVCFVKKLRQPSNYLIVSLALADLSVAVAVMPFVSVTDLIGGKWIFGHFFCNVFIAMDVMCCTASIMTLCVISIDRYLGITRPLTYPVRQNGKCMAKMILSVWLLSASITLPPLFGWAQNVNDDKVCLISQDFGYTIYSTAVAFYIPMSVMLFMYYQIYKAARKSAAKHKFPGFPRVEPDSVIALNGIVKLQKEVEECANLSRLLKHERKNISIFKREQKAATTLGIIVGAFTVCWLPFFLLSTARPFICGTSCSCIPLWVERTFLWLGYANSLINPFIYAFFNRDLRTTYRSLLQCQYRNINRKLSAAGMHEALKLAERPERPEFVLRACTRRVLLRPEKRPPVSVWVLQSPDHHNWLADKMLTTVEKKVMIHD
Procedure, shortened: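 Filter-bound radioactivity counted after 1 h, with loss of specific radioligand binding fitted against DMSO. Membrane protein came from CHO cells expressing human 5HT7. Chemicals were tested first at 25 uM in duplicate, then in concentration series if active.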

[13] = molecular target: human Adrenergic, Alpha 2A Receptor (Adra2A), ADRA2A (gene 150) (UniProt P08913); assay: NVS_GPCR_hAdra2A: NovaScreen (NVS) G Protein-Coupled Receptor Assay for human Adrenergic, Alpha 2A Receptor (Adra2A) (AID 2283257)
Procedure, shortened: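 Displacement of a specific radioligand from HT29 membrane protein was counted by filter scintillation after 1 h. Compounds were screened in duplicate at 25 uM, and actives were retested in concentration series. Fitting was positive-direction against DMSO.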

[14] = molecular target: human Adrenergic, Beta 1 Receptor (Adrb1), ADRB1 (gene 153) (UniProt P08588); assay: NVS_GPCR_hAdrb1: NovaScreen (NVS) G Protein-Coupled Receptor Assay for human Adrenergic, Beta 1 Receptor (Adrb1) (AID 2283258)
human Adrenergic, Beta 1 Receptor (Adrb1), ADRB1 (gene 153), sequence (P08588 whole entry, looked up): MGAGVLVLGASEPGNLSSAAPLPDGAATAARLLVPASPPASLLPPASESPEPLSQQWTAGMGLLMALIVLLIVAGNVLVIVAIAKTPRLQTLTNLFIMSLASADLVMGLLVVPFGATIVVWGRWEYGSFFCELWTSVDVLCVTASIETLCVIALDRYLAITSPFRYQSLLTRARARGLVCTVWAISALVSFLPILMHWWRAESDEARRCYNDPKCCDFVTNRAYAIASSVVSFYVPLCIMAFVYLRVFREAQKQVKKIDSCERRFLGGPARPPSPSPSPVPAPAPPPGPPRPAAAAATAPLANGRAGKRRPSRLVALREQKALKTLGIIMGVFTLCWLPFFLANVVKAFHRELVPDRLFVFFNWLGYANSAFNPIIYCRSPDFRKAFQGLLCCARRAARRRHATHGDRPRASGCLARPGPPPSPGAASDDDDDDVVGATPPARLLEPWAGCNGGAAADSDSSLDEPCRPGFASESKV
Procedure, shortened: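 Membranes/protein extracted from human neuroepithelioma cells, radioligand competition binding read by filtration and scintillation 2 h post-dose. Single 25 uM duplicate screen, then concentration-response follow-up; DMSO as negative control.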

[15] = molecular target: human Adrenergic, Alpha 2c Receptor (Adra2C), ADRA2C (gene 152) (UniProt P18825); assay: NVS_GPCR_hAdra2C: NovaScreen (NVS) G Protein-Coupled Receptor Assay for human Adrenergic, Alpha 2c Receptor (Adra2C) (AID 2283259)
human Adrenergic, Alpha 2c Receptor (Adra2C), ADRA2C (gene 152), sequence (P18825 whole entry, looked up): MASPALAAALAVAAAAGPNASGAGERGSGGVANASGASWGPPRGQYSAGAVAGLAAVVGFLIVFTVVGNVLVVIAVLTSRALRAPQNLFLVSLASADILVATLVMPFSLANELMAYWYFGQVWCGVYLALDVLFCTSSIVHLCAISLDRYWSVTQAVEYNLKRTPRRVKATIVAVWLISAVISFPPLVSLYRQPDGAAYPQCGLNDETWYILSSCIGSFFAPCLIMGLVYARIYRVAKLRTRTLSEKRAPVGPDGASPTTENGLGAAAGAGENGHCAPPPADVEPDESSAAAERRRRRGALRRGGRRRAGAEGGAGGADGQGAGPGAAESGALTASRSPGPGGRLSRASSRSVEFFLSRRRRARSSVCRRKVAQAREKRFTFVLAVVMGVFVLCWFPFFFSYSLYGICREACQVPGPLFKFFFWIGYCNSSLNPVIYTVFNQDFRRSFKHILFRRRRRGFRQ
Procedure, shortened: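 Screened first in duplicate at 25 uM, with actives then run as concentration series. Membranes from Sf9 cells were exposed for 1 h, and displacement of radioligand was counted after filtration, using DMSO as baseline.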

[16] = molecular target: Beta-2 adrenergic receptor (Homo sapiens) (UniProt P07550); assay: NVS_GPCR_hAdrb2: NovaScreen (NVS) G Protein-Coupled Receptor Assay for human Adrenergic, Beta 2 Receptor (Adrb2) (AID 2283261)
Beta-2 adrenergic receptor (Homo sapiens), sequence (P07550 whole entry, looked up): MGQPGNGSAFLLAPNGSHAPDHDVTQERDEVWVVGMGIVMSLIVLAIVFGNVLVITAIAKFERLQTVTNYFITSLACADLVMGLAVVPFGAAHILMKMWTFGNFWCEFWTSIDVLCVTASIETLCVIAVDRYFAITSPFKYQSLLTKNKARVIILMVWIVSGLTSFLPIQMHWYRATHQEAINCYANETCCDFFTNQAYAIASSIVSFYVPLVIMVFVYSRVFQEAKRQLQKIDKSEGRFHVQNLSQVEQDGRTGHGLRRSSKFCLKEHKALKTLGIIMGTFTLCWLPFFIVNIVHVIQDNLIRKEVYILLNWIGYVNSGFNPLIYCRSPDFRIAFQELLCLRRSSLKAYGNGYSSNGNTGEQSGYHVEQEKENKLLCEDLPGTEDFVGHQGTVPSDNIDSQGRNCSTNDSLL
Procedure, shortened: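 Compounds screened in duplicate at 25 uM, then actives in concentration series. Human beta-2 receptor from CHO material, cell-free; radioligand displacement after 1 h measured by filtration and scintillation against DMSO baseline.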

[17] = system: rat Monoamine Oxidase, MAO-A, Central (MAOAC), gene 29253; assay: NVS_ENZ_rMAOAC: NovaScreen (NVS) Enzymatic Assay for rat Monoamine Oxidase, MAO-A, Central (MAOAC) (AID 2283243);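 further: potency refers to inhibition seen as signal drop below DMSO baseline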
Procedure, shortened: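 Lysate-based radiometric enzyme assay using rat brain tissue; 1.5 h treatment; 25 uM single-point duplicate screen, concentration-response follow-up; loss of signal versus DMSO.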

[18] = molecular target: rat Monoamine Oxidase, MAO-B, Peripheral (MAOBP), Maob (gene 25750) (UniProt P19643); assay: NVS_ENZ_rMAOBP: NovaScreen (NVS) Enzymatic Assay for rat Monoamine Oxidase, MAO-B, Peripheral (MAOBP) (AID 2283242)
rat Monoamine Oxidase, MAO-B, Peripheral (MAOBP), Maob (gene 25750), sequence (P19643 whole entry, looked up): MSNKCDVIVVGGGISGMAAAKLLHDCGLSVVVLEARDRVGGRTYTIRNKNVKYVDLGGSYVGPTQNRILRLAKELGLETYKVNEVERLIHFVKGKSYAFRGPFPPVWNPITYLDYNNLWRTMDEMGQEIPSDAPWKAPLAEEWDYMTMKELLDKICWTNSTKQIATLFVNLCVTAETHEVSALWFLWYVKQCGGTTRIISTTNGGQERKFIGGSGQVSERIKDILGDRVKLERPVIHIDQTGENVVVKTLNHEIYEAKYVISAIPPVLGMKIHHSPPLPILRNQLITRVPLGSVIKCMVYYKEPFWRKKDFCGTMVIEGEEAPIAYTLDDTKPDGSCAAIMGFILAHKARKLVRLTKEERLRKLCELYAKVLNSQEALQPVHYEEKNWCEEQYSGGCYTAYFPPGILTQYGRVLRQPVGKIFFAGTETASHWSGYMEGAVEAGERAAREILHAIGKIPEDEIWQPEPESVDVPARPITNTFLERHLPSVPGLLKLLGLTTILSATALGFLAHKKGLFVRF

[19] = system: bovine Histamine 1 Receptor (H1), gene 281231; assay: NVS_GPCR_bH1: NovaScreen (NVS) G Protein-Coupled Receptor Assay for bovine Histamine 1 Receptor (H1) (AID 2283246)
Procedure, shortened: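 Hits from a 25 uM duplicate primary screen were retested in concentration series (top 50 uM); binding measured as scintillation-counted displacement of radioligand from bovine cerebellar membranes after 1 h, normalised to DMSO.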

In the case of `Oc1c(I)cc(I)cc1I`, the outcome [1] is reported as “inactive”.

With `CC(=O)[O][Hg][c]1ccccc1` the AC50 [2] was 25 µM (active), the AC50 [3] was 4.57 µM (active) and the AC50 [4] was 3.45 µM (active). For the same compound, the AC50 [5] was 1.58 µM (active), the AC50 [6] was 19.1 µM (active) and the AC50 [7] was 6 µM (active). The AC50 [8] was 791 nM (active), the AC50 [9] was 31.4 µM (active) and the AC50 [10] was 1.32 µM (active). The AC50 [11] was 25 µM (active), the AC50 [12] was 0.577 µM (active) and the AC50 [1] was 6.98 µM (active). For the same compound, the AC50 [13] was 20.1 µM (active), the AC50 [14] was 993 nM (active) and the AC50 [15] was 252 nM (active). The AC50 [16] was 934 nM (active).

In the case of `Clc1ccc(C2(Cn3cncn3)CC(Br)CO2)c(Cl)c1` (stereo not given), the AC50 [9] is reported as 11.8 µM (active).

In the case of `O=C1C2(Cl)C3(Cl)C4(Cl)C(Cl)(Cl)C5(Cl)C3(Cl)C1(Cl)C5(Cl)C24Cl` (stereo not given), the outcome [8] is reported as “inactive”, the AC50 [12] is reported as 1.04 µM (active) and the AC50 [1] is reported as 0.11 µM (active). The AC50 [14] was 978 nM (active).

For `CCOP(=S)(OCC)Oc1nc(Cl)c(Cl)cc1Cl`, the outcome [12] was “inactive”.

In the case of `CCNc1nc(NC(C)(C)C)nc(SC)n1`, the AC50 [11] is reported as 17.8 µM (active) and the AC50 [1] is reported as 17.4 µM (active).

In the case of `O=[N+]([O-])c1ccc2c3c(cccc13)CC2`, the AC50 [17] is reported as 6.28 µM (active).

With `C[C@]12CCC(=O)C[C@@H]1CC[C@@H]1[C@@H]2CC[C@]2(C)[C@@H](O)CC[C@@H]12` the outcome [18] was “inactive”.

In the case of `O=C(O)C(F)(F)C(F)(F)C(F)(F)C(F)(F)C(F)(F)C(F)(F)C(F)(F)C(F)(F)C(F)(F)C(F)(F)F`, the outcome [2] is reported as “inactive”, the AC50 [4] is reported as 5.1 µM (active) and the outcome [5] is reported as “inactive”. The outcome [8] was “inactive”, the AC50 [12] was 12.9 µM (active) and the AC50 [1] was 2.43 µM (active). The AC50 [15] was 4500 nM (active).

With `C[C@@H]1C[C@@H]([C@H](O)CC2CC(=O)NC(=O)C2)C(=O)[C@@H](C)C1` the outcome [19] was “inactive”.

Reference: PubChem BioAssay (EPA / NIEHS)
